HepG2 viability – kills HepG2 cells in TGF-b inhibitor counter-screen; HepG2 CAGA-GFP viability, ATP luminescence, 18 h; AID 588856; 410,000 tested, 0.76% active; Potency, µM (highest dose often 46.1 µM), actives largely listed as cytotoxic
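CellTiter-Glo luminescence gave cytotoxicity after 18 hours at 37 degrees C. The cells were HepG2 CAGA-GFP in 1% FBS DMEM, stimulated with 500 pg/mL TGF-beta after compound addition. %Activity was normalised to no-cell wells (complete cell-killing) and DMSO (no toxicity), and curves were fitted and classified.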
Anesthetic bind – binds horse apoferritin like a general anesthetic; P02791; apoferritin/1-aminoanthracene competitive binding, fluorescence; Potency, µM (series often up to 77.5 µM), usual class: inhibitors; 350,000 tested, 0.074% active; AID 485281; note: nearly all actives have a fitted effect of over 20% in size
Target sequence (P02791 2-175 limits assumed): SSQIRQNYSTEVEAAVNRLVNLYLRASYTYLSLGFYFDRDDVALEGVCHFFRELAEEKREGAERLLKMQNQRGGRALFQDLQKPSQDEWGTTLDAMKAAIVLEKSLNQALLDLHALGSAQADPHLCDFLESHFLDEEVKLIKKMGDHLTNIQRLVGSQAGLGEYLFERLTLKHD
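Steps: apoferritin (10 uM) was premixed with half-saturated 1-AMA in PBS, compounds were pin-transferred, plates stood 10 min at room temperature, fluorescence was read at 380/535 nm, and curves were fitted with a Hill equation.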
ATXN2 expr inh – inhibitors of ATXN2 expression. HEK-293 ATXN2-luciferase reporter, luminescence, 24 h. Potency, µM (titrated, usually from 57 µM), actives largely listed as inhibitors. 360,000 tested, 0.72% active; note: nearly all actives have a fitted effect of over 55% in size
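qHTS (up to 57 uM final) was run with 24 h compound exposure of reporter cells at 37 °C. Each well was multiplexed: SteadyGlo luminescence measured ATXN2-luciferase expression after a fluorogenic Gly-Phe-AFC viability readout (25 uM final).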
ATXN viability – viability counter-screen for ATXN expression inhibitors; 400,000 tested, 0.49% active; Potency, µM (doses to about 56.7 µM), usual class: cytotoxic; AID 651635; S2 cells (HEK-293 line with an ATXN2-luciferase reporter) viability, CellTiter-Fluor protease fluorescence, 24 h; note: nearly all actives have a fitted effect of over 40% in size
TGFb SMAD3 inh – blocks TGF-b signaling; HepG2 CAGA-GFP TGF-b/SMAD3 reporter, GFP fluorescence, 18 h; TGF-beta stimulated, 500 pg/mL final; Potency, µM (highest dose often 46.1 µM), hits mostly inhibitors; 410,000 tested, 1.2% active; note: nearly all actives have a fitted effect of over 65% in size
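First, reporter cells (HEPG2 CAGA-GFP) rested 2 h at 37 degrees C. Next, compounds were pinned in and TGF-beta added to 500 pg/mL final. After 18 h, GFP was imaged per cell and summed per well.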
Hits are given with their value; . = inactive; ? = inconclusive; / = not tested or not shown; ! = not confirmed by another sample; [ ] = another dose, or the depositor's remark. Only some compounds are listed: those with a hit (about 2.4% of all), similar ones and a draw of the others. Calls come from the whole dose curve; as a rule, active = well fitted curve in the direction sought with a large enough effect; inconclusive = small, poorly fitted or top-dose-only effect, or another doubt; inactive = no such curve, though single readings can be large; an effect the other way counts as inactive or inconclusive.

SMILES	HepG2 viability	Anesthetic bind	ATXN2 expr inh	ATXN viability	TGFb SMAD3 inh
CC[C@H]1C(c2cccc(Cl)c2)=NN(c2ccccc2)[C@@H]1CO	/	.	/	/	/
COCCCN1C(=O)c2[nH]nc(-c3ccccc3O)c2C1c1ccc(OCc2ccccc2)cc1 (stereo not given)	.	.	/	/	20µM
CC(=O)OC[C@@H]1O[C@H](C/C=N\O[C@@H]2O[C@H](COC(C)=O)[C@@H](OC(C)=O)[C@H](OC(C)=O)[C@H]2OC(C)=O)C=C[C@@H]1OC(C)=O	/	.[15.3 µM]	/	/	/
COc1ccc2c(c1)-c1nc(-n3ncc(C(=O)N(C)CCO)c3C3CC3)ncc1CC2	/	/	/	.	/
CCN1C[C@@H]2[C@@H]3C(=O)N(Cc4ccccc4)C(=O)[C@@H]3[C@](CC)(C1=O)N2C(=O)c1ccc(C(C)(C)C)cc1	.	/	.	.	.
O=C(CCCc1ccccc1)c1ccc2c(c1)OCCO2	.	.	10µM	.	.
CN(C)c1ncc(S(=O)(=O)c2ccc(Cl)cc2)c(-c2ccccc2)n1	.	.	.	.	?
CC1CCN(S(=O)(=O)c2cn(CC(=O)Nc3cccc(C(F)(F)F)c3)c(=O)c3ccccc23)CC1	.	.	.	?	12.6µM
CCCCOCCCNC1=NCCCCC1	.	.	.	.	.
CC(C)C1C(=O)N(Cc2cn(CCC3OCCO3)nn2)CCS(=O)(=O)N1Cc1ccc(-c2ccc(Cl)cc2)cc1 (stereo not given)	.	/	28µM	?	?
O=c1c2ccccc2sn1-c1ccccc1F	.	/	?	20µM	?
COc1ccc([C@H]2C[C@H](O)[C@@H](n3cc(-c4ccc(F)cc4)nn3)CN2Cc2cccs2)cc1	.	/	16µM	28µM	?
O=C(/C=C/c1cccc(F)c1)c1ccc(N2CCOCC2)cc1	.	.	.	.	13µM
COc1cc(C(=O)N=c2sccn2C)c([N+](=O)[O-])cc1OC	.	.	.	.	.
O=C(Cc1ccccc1F)Nc1nc(-c2ccc(F)c(F)c2)cs1	.	.	.	.	?
COc1ccccc1C1CN(Cc2ccc(Sc3nncn3C)o2)Cc2ccccc2O1 (stereo not given)	/	/	/	.	/
N#C/C(=N\Nc1ccc(S(=O)(=O)N2CCCCCC2)cc1)C(N)=S	.	?	.	.	?
CN(Cc1ccccc1)c1cc2c(c3c1ccn3C)C1CCC2O1 (stereo not given)	.	/	.	.	?
C/C(=N\NC(=O)c1ccc(CN(C)S(=O)(=O)c2ccc(C)cc2)cc1)c1ccc(OC(F)F)cc1	.	.	?	?	?
Clc1ccc(-c2nnc(COc3ncnc4sccc34)o2)cc1	.	.	.	.	.
C[C@@H](CSc1ccccc1)CN1CC[C@H](C(C)(C)C)CCC1=O	.	.	.	.	?
CCOC(=O)C1=CN(Cc2cccc(F)c2)S(=O)(=O)NC1c1ccc2ccccc2c1 (stereo not given)	.	/	.	.	13µM
COc1ccccc1CNS(=O)(=O)c1ccc2[nH]c3c(c2c1)CCCCC3	.	.	.	?	11µM
O=C(NC1CCCC1)c1ccc(CSc2nc3ccncc3n2Cc2ccc(F)cc2)cc1	.	.	?	?	7.9µM!
CC(=O)Nc1cccc(Oc2ncnc3scc(-c4ccc(C)cc4)c23)c1	.	.	?	32µM	?
SMILES	HepG2 viability	Anesthetic bind	ATXN2 expr inh	ATXN viability	TGFb SMAD3 inh
Cc1ccc(S(=O)(=O)N2[C@@H](c3ccccc3F)C(C(=O)O)=CC[C@H]2c2ccc(C(C)C)cc2)cc1	.	/	.	.	?
COc1cccc(N2[C@@H](CC(C)=O)c3ccc(/C=C/C(C)=O)cc3S2(=O)=O)c1	.	/	?	/	16µM
COc1cccc(CC2(CO)CCCN(Cc3ccc(CO)o3)C2)c1 (stereo not given)	.	.	.	.	.
Cc1cc(C)cc(OCC(=O)N2N=C(C(F)(F)F)CC2(O)C(C)(C)C)c1 (stereo not given)	18µM	.	?	.	?
Cn1sc2ccccc2c1=O	.	/	28µM	/	?
CN(C)S(=O)(=O)c1cccc(-c2nn(-c3ccccc3)cc2/C=C(\C#N)c2nc3ccccc3[nH]2)c1	.	.	.	.	.
CCC1(C2CCN(C(=O)c3coc4c3C(=O)CCC4)CC2)NC(=O)N(CCc2scnc2C)C1=O (stereo not given)	/	/	/	.	/
CO/N=C(/C)CCC(=O)OC[C@@H]1O[C@H](c2ccccc2)C=C[C@@H]1Oc1ccc(OC)cc1	/	.[15.3 µM]	/	/	/
CCCCC[C@H](O)/C=C/[C@H]1C(=O)C=C[C@@H]1C/C=C\CCCC(=O)O	/	.	/	/	/
COc1ccc(SC[C@H](C)CN2CC[C@H](C(C)(C)C)CCC2=O)cc1	20µM!	/	?	?	?
